Rows were chosen to be rich in hits. Some 3.8% of all compounds tested hit in one or more screens of this group.
Nrf2 inh: Nrf2 qHTS screen for inhibitors; A549 ARE-Fluc reporter, luciferase luminescence, 18-24 h; Potency, µM (doses to about 46 µM), without a hit: top-dose activity change, negative = inhibition, actives largely listed as inhibitors; 2.1% of 360,000 active; also: % is scaled to controls: 0 for no effect and ±100 for the full control effect; nearly all actives have a fitted effect of over 60% in size
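Two sequential reads on A549 ARE_Fluc cells exposed to compound for 18-24 h: a CellTiter-Fluor fluorescence read for viability, then a luciferase luminescence read for Nrf2/ARE activity.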
A549 tox-1: Nrf2 qHTS screen for inhibitors: counterscreen for cytotoxicity | Potency, µM (titrated, usually from 46 µM), for inactives: at the top dose activity change, negative = cytotoxicity, hits mostly inhibitors | AID 504648, 2011 | 0.16% of 390,000 active | A549 ARE-Fluc cells, CellTiter-Fluor viability, 18-24 h; also: % is scaled to controls: 0 for no effect and ±100 for the full control effect
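A549 ARE_Fluc cells in 5% FBS OPTI-MEM were exposed to compounds in concentration-response for 18-24 h at 37 deg C. Viability was read by CellTiter-Fluor fluorescence (Ex 405/Em 525) after 30 min, before the luciferase read.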
TGFb inhibitor: qHTS for Inhibitors of TGF-b; HepG2 CAGA-GFP TGF-b/SMAD3 reporter, GFP fluorescence, 18 h; TGF-beta stimulated, 500 pg/mL final; Potency, µM (series often up to 46.1 µM), without a hit: at the top dose activity, negative = inhibition, hits mostly inhibitors; 1.2% of 410,000 active; AID 588855, 2011; also: % is scaled to controls: 0 for no effect and ±100 for the full control effect; nearly all actives have a fitted effect of over 65% in size
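GFP signal (ex488/em500-530) from TGF-beta-stimulated HEPG2 CAGA-GFP cells, 500 pg/mL final, 18 h at 37 degrees C in DMEM plus 1% FBS, normalized to unstimulated and DMSO-stimulated controls.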
HepG2 tox: qHTS for Inhibitors of TGF-b: Cytotox Counterscreen. HepG2 CAGA-GFP viability, ATP luminescence, 18 h. Potency, µM (series often up to 46.1 µM), for the others: top-dose activity change, negative = cytotoxicity, usual class: cytotoxic. 0.76% of 410,000 active. AID 588856, 2011
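CellTiter-Glo luminescence gave cytotoxicity after 18 hours at 37 degrees C. The cells were HepG2 CAGA-GFP in 1% FBS DMEM, stimulated with 500 pg/mL TGF-beta after compound addition. %Activity was normalised to no-cell wells (complete cell-killing) and DMSO (no toxicity), and curves were fitted and classified.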
ATXN2 expr inh: Primary qHTS for Inhibitors of ATXN expression | HEK-293 ATXN2-luciferase reporter, luminescence, 24 h | Potency, µM (titrated, usually from 57 µM), inactives show at the highest dose activity change, negative = inhibition, usual class: inhibitors | 0.72% of 360,000 active | AID 1745845, 2022; also: % is scaled to controls: 0 for no effect and ±100 for the full control effect; nearly all actives have a fitted effect of over 55% in size
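ATXN2-luciferase reporter cells (luciferase flanked by upstream and downstream ATXN2 gene portions) were treated 24 h at 37 °C with compounds at up to 57 uM. SteadyGlo luminescence gave expression; GF-AFC fluorescence gave viability.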
ATXN viability: Viability Counterscreen for Primary qHTS for Inhibitors of ATXN expression | 0.49% of 400,000 active | S2 cells (HEK-293 line with an ATXN2-luciferase reporter) viability, CellTiter-Fluor protease fluorescence, 24 h | Potency, µM (highest dose often 56.7 µM), actives largely listed as cytotoxic; also: nearly all actives have a fitted effect of over 40% in size
FLuc counter 3: Nrf2 qHTS screen for inhibitors: Purified Fluc Biochemical Counterscreen for Hit Validation; shares compounds with Nrf2 inh; purified firefly luciferase, luminescence inhibition; Potency, µM (titrated, usually from 57.5 µM), inactives show at the top dose activity change, negative = inhibition, usual class: inhibitors; 4% of 1,400 active; AID 720522, 2013; also: % is scaled to controls: 0 for no effect and ±100 for the full control effect; nearly all actives have a fitted effect of over 65% in size
Target sequence (P08659 whole entry, looked up): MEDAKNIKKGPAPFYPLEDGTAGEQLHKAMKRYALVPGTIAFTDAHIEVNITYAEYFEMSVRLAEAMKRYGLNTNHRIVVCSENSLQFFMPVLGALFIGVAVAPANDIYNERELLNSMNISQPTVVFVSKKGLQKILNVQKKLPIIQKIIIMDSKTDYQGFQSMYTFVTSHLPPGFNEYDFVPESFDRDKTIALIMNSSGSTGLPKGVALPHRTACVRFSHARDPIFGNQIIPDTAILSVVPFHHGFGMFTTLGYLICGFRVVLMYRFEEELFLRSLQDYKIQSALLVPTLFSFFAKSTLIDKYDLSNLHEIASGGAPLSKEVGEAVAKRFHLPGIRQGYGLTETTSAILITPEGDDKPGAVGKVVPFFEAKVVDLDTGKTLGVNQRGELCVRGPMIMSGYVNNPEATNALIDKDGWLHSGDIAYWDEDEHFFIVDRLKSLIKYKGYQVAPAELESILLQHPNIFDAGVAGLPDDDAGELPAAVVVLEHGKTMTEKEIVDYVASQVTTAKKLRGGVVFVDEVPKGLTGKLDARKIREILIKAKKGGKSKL
A549 tox-2: Nrf2 qHTS screen for inhibitors: A549 ARE-Fluc Cytotoxicity Counterscreen for Hit Validation | Potency, µM (doses to about 46.1 µM), for the others: at the top dose activity change, negative = cytotoxicity, actives largely listed as inhibitors | 2% of 1,400 active | AID 720523, 2013 | A549 ARE-Fluc cells, cytotoxicity counterscreen | shares compounds with Nrf2 inh;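 also: cells exposed to compounds for 18 to 24 hours; % is scaled to controls: 0 for no effect and ±100 for the full control effect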
Nrf2 ARE inh: Nrf2 qHTS screen for inhibitors: Nrf2 A549 ARE-Fluc Confirmation Assay for Hit Validation | A549 ARE-firefly luciferase reporter, luminescence | shares compounds with Nrf2 inh | AID 720524, 2013 | 74% of 1,400 active | Potency, µM (series often up to 46.1 µM), without a hit: top-dose activity change, negative = inhibition, actives largely listed as inhibitors; also: % is scaled to controls: 0 for no effect and ±100 for the full control effect; nearly all actives have a fitted effect of over 65% in size
The depositor's hits bear a star; i = inactive; ? = inconclusive; / = no result given; ! = not confirmed by another sample; [ ] = dose if it differs, or a comment. Calls follow the shape of the dose curve; as a rule, active = well fitted curve in the direction sought with a large enough effect; inconclusive = small, poorly fitted or top-dose-only effect, or another doubt; inactive = no such curve, though single readings can be large; an effect the other way counts as inactive or inconclusive. Potency is read from the fitted curve at half-maximal effect.

SMILES	Nrf2 inh	A549 tox-1	TGFb inhibitor	HepG2 tox	ATXN2 expr inh	ATXN viability	FLuc counter 3	A549 tox-2	Nrf2 ARE inh
CC(C)n1c(SCC(=O)NC2CC2)nnc1C1CC1	-11.4%	0.0%	-5.3%	5.0%	3.9%	i	/	/	/
Cc1ccc(C(=O)Nc2ccc3cn[nH]c3c2)cc1S(=O)(=O)N1CCCCC1	/	-2.3%	-8.0%	-19.8%	59.6%	i	/	/	/
CCCCN(C(=O)c1ccc(N2CCCC2=O)cc1)c1c(N)n(Cc2ccccc2)c(=O)[nH]c1=O	5.8µM*	-9.3%	-9.0%	-11.5%	-6.6%	i	-0.4%	-10.4%	3.66µM*
CN(C)c1ccc(CNC(=O)C2CCN(S(=O)(=O)c3cn(C)cn3)CC2)cc1	/	8.0%	-1.3%	-12.2%	/	/	/	/	/
O=C(Nc1cccc(Cl)c1)c1ccc(S(=O)(=O)NCC2CCCO2)cc1 (stereo not given)	4.61µM*	-16.8%	?	-39.6%	?	i	-0.7%	-3.2%	13µM*
COc1cc(CNCc2ccc(OC)cc2OC)cc(OC)c1	7.31µM*	-6.7%	?	-36.0%	/	i	2.9%	-3.2%	?
Cc1ccc(Cn2c(C)c3cnn(CC(=O)N4CCN(c5cc(C)ccc5C)CC4)c(=O)c3c2C)cc1	8.2µM*	-16.9%	-23.0%	5.3%	/	/	4.4%	-23.5%	6.51µM*
O=C1[C@H]2[C@H](C=CC[C@H]2C(=O)N2CCN(c3ccccc3)CC2)CCN1Cc1ccccc1	-2.0%	-7.6%	-10.7%	-8.6%	0.1%	i	/	/	/
CC(=O)c1ccc(N2CCN(C(=S)Nc3ccc(Oc4ccccc4)cc3)CC2)cc1	6.51µM*	?	?	-21.1%	?	i	-9.1%	-0.7%	8.2µM*
CC(=O)c1c(C)n(CC(=O)NCc2ccc3c(c2)OCO3)c2ccccc12	5.8µM*	-4.9%	-20.4%	-10.7%	-2.7%	i	1.0%	10.8%	?
CC[n+]1c(/C=C/Nc2ccccc2)sc2ccccc21	-24.6%	-8.2%	-14.6%	-18.3%	-25.7%	i	/	/	/
N#Cc1ccccc1OCC(=O)OCC(=O)N1CCN(C(=O)c2ccco2)CC1	4.2%	1.4%	-3.2%	1.5%	-14.0%	i	/	/	/
Cc1nc(C)c(C(=O)NNS(=O)(=O)c2ccc3ccccc3c2)s1	9.2µM*	-14.0%	-0.5%	2.1%	-12.0%[11.3 µM]	i	4.0%	1.3%	?
O=C(Nc1ccccc1F)Nc1ccccc1N1CCCCC1	5.8µM*	?	?	-0.5%	-15.6%	i	-12.5%	-2.2%	?
CCOc1cc2nc3c4ccccc4n(C)c3nc2cc1OCC	-12.7%	-15.1%	-4.0%	8.3%	/	i	/	/	/
COc1ccc(CCNC(=O)Cc2c(Cl)cccc2Cl)cc1	-0.5%	5.5%	0.0%	0.0%	-31.6%	?	/	/	/
O=S(=O)(c1ccc2c(c1)OCCO2)N1CCC(c2nc3ccc(Cl)cc3[nH]2)CC1	4.61µM*	?	?	-50.4%	15.8µM*	?	-13.1%	-22.3%	10.3µM*
O=[N+]([O-])c1cc2c(cc1Br)-c1ccccc1C2	/	/	?	-96.9%	/	?	/	/	/
COc1ccc(/C=C/c2cc(-c3ccc(C)cc3)o[n+]2C)cc1	8.2µM*	?	10µM*	-50.8%	?	?	-1.9%	?	2.91µM*
COc1ccc(NC(=O)COc2ccc(N(C)S(=O)(=O)c3ccc(Cl)cc3)cc2)cc1OC	9.2µM*	-9.1%	?	-16.0%	?	?	3.4%	-11.4%	6.51µM*
COc1ccc(CCNC(=O)C(C)n2nc(C)c3c(C)n(-c4ccc(C)cc4)nc3c2=O)c(OC)c1 (stereo not given)	5.8µM*	?	?	-24.1%	?	?	1.5%	-10.5%	5.8µM*
CC(C)(C)c1nc(N2CCN(C(=O)c3ccco3)CC2)c2nnn(Cc3ccccc3)c2n1	8.2µM*	?	?	-85.3%	-35.1%	i	0.9%	?	1.3µM*
O=C(Nc1nc(-c2ccc(S(=O)(=O)N3CCCCCC3)cc2)cs1)c1ccccc1	2.91µM*	/	-6.9%	-26.6%	-18.7%	i	0.3%	7.9%	4.11µM*
O=C(Nc1ccc(-c2csc(Nc3ccccc3)n2)cc1)c1cccc(C(F)(F)F)c1	9.2µM*	-5.7%	?	-17.2%	?	?	-14.7%	-25.2%	14.6µM*
OC(CNCc1ccncc1)c1ccccc1 (stereo not given)	0.3%	2.2%	0.3%	7.7%	-0.6%	i	/	/	/
CCOc1ccc(C(=O)Nc2nnc(SCC(=O)NCC3CCCO3)s2)cc1 (stereo not given)	?	6.0%	-8.0%	-16.4%	?	?	/	/	/
CC(=O)C(=Cc1cccc(C#N)c1)C(=O)c1ccccc1	/	/	?	-44.1%	?	i	/	/	/
O=C(CN1C(=O)c2ccccc2S1(=O)=O)c1ccc2c(c1)OCCCO2	0.184µM*	-2.0%	?	-14.7%	0.282µM*	i	0.8%	-7.8%	8.2µM*
COc1ccc(C(=O)C2CCCN(S(=O)(=O)c3ccc(C(C)=O)cc3)C2)c(C)c1 (stereo not given)	8.2µM*	-13.6%	-26.2%	-8.5%	?	i	4.6%	-2.3%	/
Cc1cccc(-c2cc3nc4c(c(N5CCCC(O)C5)n3n2)CCC4)c1 (stereo not given)	?	-6.0%	?	-31.8%	-3.8%	i	/	/	/

Screens (PubChem BioAssay)
